Measurements reported in publication PMC4336329 (PLoS ONE, 2015).
The campaign covered roughly 310,000 compounds. About 14,000 (4.5%) showed an effect of 50% or more. The effect is printed as a negative number. The list comes from a sample in which strong results are over-represented; it also holds similar structures and randomly drawn compounds.

Biological target: human ether-à-go-go-related gene (hERG) potassium channel (human, UniProt Q12809)
Test: primary screen, population patch clamp on CHO cells stably expressing hERG; higher = less effect of the substance
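Further: peak tail current of the secondary pulse compared with the same well before compound.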

Chain of human ether-à-go-go-related gene (hERG) potassium channel (Q12809 whole entry, looked up): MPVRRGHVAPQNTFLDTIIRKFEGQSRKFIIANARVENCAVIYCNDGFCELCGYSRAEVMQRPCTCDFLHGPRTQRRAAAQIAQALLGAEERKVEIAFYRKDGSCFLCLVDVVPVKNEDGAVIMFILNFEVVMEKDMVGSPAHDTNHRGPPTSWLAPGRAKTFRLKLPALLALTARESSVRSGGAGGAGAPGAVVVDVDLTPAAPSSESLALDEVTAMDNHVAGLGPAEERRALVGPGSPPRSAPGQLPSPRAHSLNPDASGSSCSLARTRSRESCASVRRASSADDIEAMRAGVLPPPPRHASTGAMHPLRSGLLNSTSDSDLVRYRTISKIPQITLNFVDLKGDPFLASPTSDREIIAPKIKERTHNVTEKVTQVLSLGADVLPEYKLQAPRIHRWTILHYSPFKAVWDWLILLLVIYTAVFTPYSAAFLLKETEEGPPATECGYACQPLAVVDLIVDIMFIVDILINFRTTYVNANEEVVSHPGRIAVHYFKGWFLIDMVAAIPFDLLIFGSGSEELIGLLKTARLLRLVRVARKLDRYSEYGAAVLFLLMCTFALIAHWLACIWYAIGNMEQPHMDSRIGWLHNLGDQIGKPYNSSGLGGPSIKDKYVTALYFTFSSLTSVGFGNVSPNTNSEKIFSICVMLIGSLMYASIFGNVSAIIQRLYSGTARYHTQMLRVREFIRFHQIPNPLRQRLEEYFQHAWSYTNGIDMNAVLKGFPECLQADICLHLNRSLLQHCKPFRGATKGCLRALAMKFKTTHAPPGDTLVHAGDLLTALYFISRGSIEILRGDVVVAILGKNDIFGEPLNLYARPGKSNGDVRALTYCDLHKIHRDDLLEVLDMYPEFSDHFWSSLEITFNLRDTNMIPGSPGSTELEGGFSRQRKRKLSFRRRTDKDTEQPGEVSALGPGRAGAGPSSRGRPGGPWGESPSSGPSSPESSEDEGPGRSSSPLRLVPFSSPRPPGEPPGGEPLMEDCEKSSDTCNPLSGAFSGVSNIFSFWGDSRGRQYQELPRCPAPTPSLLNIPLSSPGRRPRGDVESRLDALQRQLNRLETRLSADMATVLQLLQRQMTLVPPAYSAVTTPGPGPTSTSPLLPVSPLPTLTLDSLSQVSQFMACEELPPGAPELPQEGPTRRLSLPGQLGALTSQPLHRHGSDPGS

Structure (SMILES) | hERG current change (%, negative = inhibition) at 10uM
COCCNC(=O)c1ccc(CS(=O)(=O)c2cccc(C(F)(F)F)c2)o1 | 4.09%
CCCn1c2ccccc2c2cnn(CC(=O)OC)c(=O)c21 | -0.361%
C/C(=N\NC(=O)C1(C)CC1(Br)Br)c1ccc(NC(=O)C2CCC2)cc1 (stereo not drawn) | 7.51%
CC(C)c1ccc(-c2c(NCCc3ccccc3)c(=O)c2=O)cc1 | 22.1%
COc1ccc2sc(N(CCCN(C)C)C(=O)c3ccc(S(=O)(=O)N4CCc5ccccc5C4)cc3)nc2c1.Cl | -6.59%
COc1ccc(C)cc1NS(=O)(=O)c1cccc2nonc12 | -10.7%
CCN(CC)CCn1c2c(c(SCC(=O)Nc3cc(C)cc(C)c3)nc1=O)CCC2 | -62.1%
CCOc1ccc2ccccc2c1CNCCc1ccc(S(N)(=O)=O)cc1.Cl | -73.1%
CCOC(=O)C1CCN(C(=O)C2CCCN(c3ncnc4c3nc3n4CCCCC3)C2)CC1 (stereo not drawn) | -34.1%
Cc1cc(=O)[nH]c(SCC(=O)NCCC2=CCCCC2)n1 | 28.2%
O=C(OCN1C(=O)c2ccccc2C1=O)c1cccc(S(=O)(=O)N2CCOCC2)c1 | -3.06%
O=[N+]([O-])c1ccc(N2CCN(Cc3ccncc3)CC2)cc1 | -64.8%
Cc1cccn2c(=O)c(/C=C(\C#N)S(=O)(=O)c3ccccc3)c(N3CCN(C)CC3)nc12 | -45.5%
Cc1cc(C)cc(NC(=O)N2C3CCCC2CC(NC(=O)C2CC2)C3)c1 (stereo not drawn) | 17%
COc1cc(/C=N/NS(=O)(=O)c2ccc3ccccc3c2)ccc1OCCN1CCOCC1 | -39.5%
O=C(NCCc1ccc(F)cc1)c1cccs1 | 10.4%
CC(=O)NC(Nc1nc2c(s1)CCCC2)(C(F)(F)F)C(F)(F)F | 23.8%
CC(C)(CN1CCN(Cc2ccccc2)CC1)NS(=O)(=O)c1ccccc1 | -39.6%
O=C(CC1C(=O)NCCN1Cc1ccc(-c2ccccc2)cc1)NCCCn1ccnc1 (stereo not drawn) | 14%
CCN(CC)CCCNC(=O)CSc1nc2c(c(C(F)(F)F)n1)CCc1ccccc1-2 | -52.2%
O=C(CCC(=O)N1CCOc2ccccc21)N1CCN(c2ccccc2)CC1 | -70%
COc1ccc2c(c1)[nH]c1c(=O)n(/N=C/c3ccc(OC)c(COc4ccccn4)c3)cnc12 | -9.63%
CCNC(=O)NC(=O)C(C)Oc1ccc(C(=O)OC)cc1 (stereo not drawn) | 3.92%
COCCN1Cc2cc3cc(C)ccc3nc2SC1=Nc1ccc(OC)cc1 | 7.73%

Structure (SMILES) | hERG current change (%, negative = inhibition) at 10uM
COc1cnc(-c2ccccn2)nc1NC(C)C | 7.65%
CCOC(=O)N1CCC(N2C(=O)c3ccccc3C2Nc2cc(OC)c(OC)c(OC)c2)CC1 (stereo not drawn) | -17.8%
Cc1ccc(NC(=O)CN2CCN(C(=O)c3ccco3)CC2)cc1 | -3.01%
CCN1/C(=C/c2ccc3cccc(C)c3[n+]2CC)Sc2ccccc21.[I-] | -75%
COc1ccccc1NC(=O)c1ccc2nc(C)c(C)nc2c1 | -16.1%
CCCNc1c(NS(=O)(=O)c2cccc(C#N)c2)c(=O)oc2ccccc12 | -58.7%
CC(CCN1CCN(CCO)CC1)c1ccccc1 (stereo not drawn) | 9.32%
Cc1ccccc1Cn1cc(S(=O)(=O)c2ccc(C(C)C)cc2)c(=O)c2cc3c(cc21)OCO3 | -20.2%
CC(C)C(=O)NC(=S)Nc1ccccc1C(F)(F)F | 10.4%
COc1ccccc1NC(=S)N1CCN(C/C=C/c2ccccc2)CC1 | -0.974%
CCn1nnnc1SCC(=O)N1c2ccccc2CCc2ccccc21 | 2.92%
O=C(c1ccc(F)cc1)N1CCN(c2cnn(-c3ccccc3)c(=O)c2Cl)CC1 | -48.6%
S=C(Nc1ccc(Br)cc1)Nc1ccc2c(c1)OCCO2 | 20.5%
Cc1cc(C)n2cc(CSc3ccc(Cl)cc3)nc2n1 | -64.9%
O=S(=O)(Cc1ccccc1)N1CCN(Cc2ccc(F)cc2Cl)CC1 | 4.56%
c1ccc(-c2nc3ccccn3c2NCc2ccc3c(c2)OCO3)cc1 | -36.1%
O=C(CSc1nnc(Cn2nnc(-c3ccccc3)n2)n1-c1ccccc1)Nc1ccc(F)cc1 | 3.55%
CCN1CCN(CCCNC(=O)c2ccccc2NC(=O)C2=C(C)OCCS2)CC1 | 1.11%
CC(C(=O)N1CCN(c2ccccc2)CC1)N1C(=O)C2CC=CCC2C1=O (stereo not drawn) | 7.43%
O=C(CN1CCc2ccccc2C1)Nc1ccc(Br)cc1 | -34.2%
CC(=O)Nc1ccc(-c2sc(Nc3ccccc3)n[n+]2C)cc1.[Cl-] | 27.5%
O=C(CCc1nc(-c2ccccc2)no1)NC1CCCCCC1 | 1.28%
CC(=O)Nc1nc(N)n(-c2ccccc2)n1 | 3.2%
O=C(NCc1cccc(C(F)(F)F)c1)c1cccc(Cl)c1Cl | 10.5%
